The values that follow come from PubChem BioAssay (NCATS).

Results filed as inconclusive are left out. Active and inactive are the calls of the source. The call rests on the fitted dose curve; in most records, active means well fitted curve in the direction sought with a large enough effect; inconclusive means small, poorly fitted or top-dose-only effect, or effect the other way, or another doubt; inactive means no such curve, though single readings can be large or run the other way.

This assay in a line: DH5-alpha competent E. coli microbial cell viability qHTS against the NCATS CANVASS Library (AID 1347377). The note with it: BacTiter-Glo ATP luminescence, overnight; series mostly up to 46.1 µM. An excerpt:
Natural products and their derivatives continue to be wellsprings of nascent therapeutic potential. However, many laboratories have limited resources for biological evaluation, leaving their previously isolated or synthesized compounds largely or completely untested. To address this issue, the Canvass library of natural products was assembled (https://tripod.nih.gov/canvass), in collaboration with academic and industry researchers, for quantitative high-throughput screening (qHTS) across a diverse set of cell-based and biochemical assays. The pure (>85% purity by liquid chromatography/mass spectrometry [LC/MS]) Canvass library of 346 natural products were submitted by 45 academic laboratories and companies around the world. We collected pure natural products to circumvent deconvolution and structure elucidation due to time and resource limitations. The library was formatted into 1536-well plates and evaluated in 50 qHTS (in an 11-pnt concentration series) bioassays with broad scope of disease-relevant mechanisms. The resulting data set from 50 different assays was then systematically analyzed to identify overall trends and specific natural products with interesting biological activities. Reported herein are the results of each individual qHTS and their corresponding assay protocol. The BacTiter-Glo microbial cell viability assay is a homogeneous method for determining the number of viable bacterial cells in culture based on quantitation of the ATP present. ATP is an indicator of metabolically active cells. The homogeneous assay procedure involves adding a single reagent (BacTiter-GloTM Reagent) directly to bacterial cells in medium and measuring luminescence. National Center for Advancing Translational Sciences (NCATS), Rockville, MD National Institute of Health (NIH), Bethesda, Maryland
DH5-alpha competent E.coli cytotoxicity protocol: 1. In a 1536 well, tissue culture treated white solid bottom plates (Greiner Bio-One North America), 5 uL of DH5-alpha competent E. coli suspension (0.9 OD culture diluted 0.2 OD) was dispensed into columns 1, 2, and 5-48 using the Multidrop Combi dispenser (Thermo Fisher Scientific). 2. Controls and compounds were pin transferred (~23 nL volume) to the assay plates via Wako Pin-tool (Wako Automation, Richmond VA) equipped with a 1536 pin head. The compounds were transferred to columns 5-48 resulting in a final concentration ranging from 0.17nM to 92uM. Daunomycin was used as a control in various concentrations (1mM working concentration; 1:2 dilution; 16 points; n=2; column 2, rows) for a final concentration range of 0.2 nM to 9.2 uM. 3. The assay plates were incubated overnight at 37C, 5% CO2, 95% humidity. 4. 2.5 uL of BacTiterGlo solution (Promega) was then added to the assay plates (column 1-48, rows 1-32). The assay plates were incubated at room temperature for 20 min. 5. Luminescence signal was acquired via the ViewLux plate reader using a clear emission filter, 2 second exposure and 2x binning settings.
In general terms: Quantitative high-throughput screening tests each substance at several concentrations.
Regarding `CN1C(=O)[C@]23CC4C(C)(C)[C@@]5(C[C@@]41CN2CC[C@@]3(C)O)C(=O)Nc1c5ccc2c1OC=CC(C)(C)O2` (stereo partly specified), the molecule was called inactive.
For `CCCC[C@@H]1CC[C@H]2CCCC(CCC)N12` (stereo partly specified), the molecule was classed as inactive.
As to `CNCCc1ccccc1`, the molecule was called inactive.
The entry for `CC1=CC(=O)C2=C(C)C[C@H](O)[C@@H]3[C@H](OC(=O)[C@@H]3C)[C@@H]12` is “inactive”; for `CC=C1CN(C=O)[C@H]2C[C@@H]1[C@@H](C(=O)OC)[C@@]13CCOC21Nc1ccccc13` (stereo partly specified) it is “inactive”.
The entry for `C/C=C1/CN2CC[C@]34C(=Nc5ccccc53)[C@@H]2C[C@@H]1[C@H]4C(=O)OC` is “inactive”.
The entry for `C[C@@H]1CC[C@@H](c2ccoc2)N2C[C@@]3(CC[C@@H]12)CS[C@@]1(CC[C@H]2[C@H](C)CC[C@@H](c4ccoc4)N2[C@@H]1O)C3` is “inactive”; for `CNCCc1c[nH]c2ccccc12` it is “inactive”; for `CN(C)Cc1c[nH]c2ccccc12` it is “inactive”.
For the molecule `COc1ccc2c3c([nH]c2c1)C(C)=NCC3`, the call was inactive.
The entry for `COc1ccc2c(c1)[nH]c1c(C)nccc12` is “inactive”; for `CC[N@@+]1([O-])C[C@]2(C)CC[C@@H](O)[C@@]34C5C[C@H]6CC[C@@]5(C(C[C@H]23)C41)[C@H](O)[C@@]6(O)CO` (stereo partly specified) it is “inactive”; for `CCC[C@H]1CC[C@H]2[C@H](C)CCC[C@H]2N1` it is “inactive”.
The entry for `CC[C@@H]1CN2CC[C@@]3(O)C(=Nc4cccc(OC)c43)[C@@H]2C[C@@H]1/C(=C\OC)C(=O)OC` is “inactive”; for `CO[C@@H](/C=C/CC/C=C/C(=O)O)[C@@H](O)[C@H](C)[C@@H](O)/C(C)=C/[C@H](C)C(=O)CCCC1CC(=O)NC(=O)C1` it is “inactive”.
The entry for `COc1ccc(C23Oc4cc(OC)cc(OC)c4[C@](O)([C@H](c4ccccc4)C2C(=O)NCCCCNC(=O)c2ccccc2)[C@@H]3O)cc1` (stereo partly specified) is “inactive”; for `CC(=O)N[C@H]1CCN2CCC[C@H]12` it is “inactive”; for `NCCc1ccccc1` it is “inactive”.
Turning to `CCN1C[C@]2(C)CC[C@@H](O)[C@]34C1[C@H](C[C@H]23)C12CCC(CC14)[C@](O)(CO)[C@H]2O` (stereo partly specified), the call was inactive.
As to `COC(=O)C1=C2Nc3ccccc3[C@@]23CCN2CC(C(C)=O)C1C[C@H]23` (stereo partly specified), the call was inactive.
The entry for `CCCCC[C@@H]1OC(=O)[C@@H](C)N(C)C(=O)[C@H](CCCCC)OC(=O)C(C)N(C)C(=O)[C@H](CCCCC)OC(=O)[C@@H](C)N(C)C(=O)[C@H](CCCCC)OC(=O)C(C)N(C)C1=O` (stereo partly specified) is “inactive”.
For `CCN1C[C@]2(C)CC[C@H](O)[C@]34C1C(C[C@H]23)[C@@]12CC[C@H](CC14)[C@](O)(COC(=O)c1ccc(OC)c(OC)c1)[C@H]2O` (stereo partly specified), the call was inactive.
On to `CNCCc1ccc(O)cc1`, for which the molecule was classed as inactive.
The entry for `CO[C@H](c1ccccc1)[C@H]1NC(=O)C(C)NC(=O)C(C[C@@H](C)CO)N(C)C(=O)[C@@H](C(O)c2cn(C(C)(C)C3CO3)c3ccccc23)NC(=O)C(C(C)C=C(C)C)NC(=O)C(CC(C)C)N(C)C(=O)C(C(C)C)NC1=O` (stereo partly specified) is “inactive”; for `C=C1[C@@H](C)[C@H]2[C@H](Cc3ccccc3)NC(=O)[C@]23OC(=O)/C=C/[C@H](O)CCC[C@@H](C)C/C=C/[C@H]3[C@@H]1O` it is “inactive”.
The entry for `CCC(=O)CCCCC[C@@H]1NC(=O)[C@H]2CCCCN2C(=O)[C@H]([C@@H](C)CC)NC(=O)[C@H](Cc2cn(OC)c3ccccc23)NC1=O` is “inactive”.
